Data: the OligoGym collection

target: GAB3; assay: pooled miR-30 sensor sort-seq; sequence = guide strand; conditions: shRNA
Further: reference of the scale not given here.

Sequence | sensor-assay potency score (higher = more potent)
TTGCTGGAGTGCTTGTTCCTGT | -0.331
TTTCCTTGAATCGTTATGCTTT | 0.221
TTCCACACTGCACACTCGCTGA | -0.565
TTGAGATCTCTATTCACTGGGG | 0.467
TTGACCAGCTATCACATCTGGT | -0.37
TTTTGTGCTCTGGAGAGCCTGT | -0.572
TTTCGATGTAGCTTTCTTCGTC | 0.694

target: GABBR1; assay: as above; conditions: shRNA

Sequence | sensor-assay potency score (higher = more potent)
TTGAGATTCGGGGAGATCCTTC | -0.396
TGGATCACACTTGCTGTCGTGG | -0.99
TTGGATAGCATGTTCTTCCCAG | 0.0924
TTTTCAAAGAGTTTCACGCGGG | -0.189
TCTTGGTGAACATGGAACCGTA | -1.08
TTCTCATCAACTATCCACTGGA | 0.124
TAGTTTCTCCACAAATTCCTGG | -0.496
TAGGTCCATCTGTCTATCCCAA | -0.913
TAGACAAATTGCACATGCCTAC | -0.546
TAAGACTTGGAGCAGATTCGGA | -0.862
TCCTTCTTTGTGAAGACCGTGT | -0.749
TAGTACATGAATGCAATGGAGA | -0.803
TTGTTGTTGGTCGATGACCCTG | -1.05
TAGCCAATCTTCTTGTAGCTGC | -0.0319
ATGGTAGCAATCTTCTTCCAGC | -1.28
TTGTGAGTGTAGACTGAGGGTA | -0.0666
TGAGGTTCCACATCCTAGCAGC | -0.132
TTCTCCTTCTCCAACAGCCGGG | -0.705
TTCTGTGACAAGGAGAGGGTGT | 0.0904
TTCAGCATGACAATCTCAGTTG | -0.723
TAGTCCGGCAGGATGTCCCTGC | -0.16

target: GABRA1; assay: as above; conditions: shRNA

Sequence | sensor-assay potency score (higher = more potent)
TAAACAACTTCTGCTCTTGTAT | -0.033
TTTCTTGTATCTTTGAACCATC | -0.813
TTGTATAAGCATAACTTCCAAA | -0.726
TACTTGACTGGACAATTCCAGA | -1.07
TTAGTGAAATAGTTTACTGTGG | -0.522
TTACACGCTCTCCCAATCCTGG | -1.04
ATTGTCATAACCATCTAGGAGT | -0.817
TTGTGAGAGAATCACTGTCATT | -1.6
TTGTCCAAGAAGGTCATACTGG | -0.186
TATTTATCTCTAAAACATCTGG | -0.271
TTTATCTCTAAAACATCTGGGC | 0.106
